This is an account of results in ChEMBL document CHEMBL1961873, “Compounds: GSK PKIS; Assays: Nanosyn kinase panel” (2012).

As a reminder, the inhibition is the relative decrease from the control value, in per cent.

For assay [1], the target named is T1, Serine/threonine-protein kinase D2 (Homo sapiens) (UniProt Q9BZL6).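 Further: mean value of PRKD2 inhibition, from the GSK PKIS screening panel.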
T1 sequence (whole entry): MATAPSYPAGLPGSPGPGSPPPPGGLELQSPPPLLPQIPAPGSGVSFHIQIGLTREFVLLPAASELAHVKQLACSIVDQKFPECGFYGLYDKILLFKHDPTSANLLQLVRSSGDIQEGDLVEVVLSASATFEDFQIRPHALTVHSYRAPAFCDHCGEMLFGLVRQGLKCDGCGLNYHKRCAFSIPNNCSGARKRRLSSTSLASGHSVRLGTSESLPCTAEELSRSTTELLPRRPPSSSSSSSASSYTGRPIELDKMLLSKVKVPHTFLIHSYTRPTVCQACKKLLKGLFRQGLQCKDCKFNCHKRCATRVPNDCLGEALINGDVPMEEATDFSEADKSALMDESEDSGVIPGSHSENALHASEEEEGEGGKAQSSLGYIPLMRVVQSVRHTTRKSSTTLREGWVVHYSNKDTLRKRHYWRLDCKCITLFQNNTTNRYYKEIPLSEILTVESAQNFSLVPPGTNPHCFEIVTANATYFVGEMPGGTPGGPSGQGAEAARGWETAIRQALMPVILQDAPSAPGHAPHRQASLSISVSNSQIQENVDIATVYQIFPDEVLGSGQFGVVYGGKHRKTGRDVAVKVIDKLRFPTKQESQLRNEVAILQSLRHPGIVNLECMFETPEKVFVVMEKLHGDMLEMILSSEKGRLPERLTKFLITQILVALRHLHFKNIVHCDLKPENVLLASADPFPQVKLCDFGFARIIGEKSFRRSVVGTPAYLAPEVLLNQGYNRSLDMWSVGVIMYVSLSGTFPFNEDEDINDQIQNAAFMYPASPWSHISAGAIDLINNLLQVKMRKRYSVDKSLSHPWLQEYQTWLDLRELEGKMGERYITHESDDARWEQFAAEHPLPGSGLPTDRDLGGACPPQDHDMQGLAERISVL
As to conditions: at 1 µM.

The target in assay [2] is T2, Serine/threonine-protein kinase D3 (Homo sapiens) (UniProt O94806).
T2 sequence (whole entry): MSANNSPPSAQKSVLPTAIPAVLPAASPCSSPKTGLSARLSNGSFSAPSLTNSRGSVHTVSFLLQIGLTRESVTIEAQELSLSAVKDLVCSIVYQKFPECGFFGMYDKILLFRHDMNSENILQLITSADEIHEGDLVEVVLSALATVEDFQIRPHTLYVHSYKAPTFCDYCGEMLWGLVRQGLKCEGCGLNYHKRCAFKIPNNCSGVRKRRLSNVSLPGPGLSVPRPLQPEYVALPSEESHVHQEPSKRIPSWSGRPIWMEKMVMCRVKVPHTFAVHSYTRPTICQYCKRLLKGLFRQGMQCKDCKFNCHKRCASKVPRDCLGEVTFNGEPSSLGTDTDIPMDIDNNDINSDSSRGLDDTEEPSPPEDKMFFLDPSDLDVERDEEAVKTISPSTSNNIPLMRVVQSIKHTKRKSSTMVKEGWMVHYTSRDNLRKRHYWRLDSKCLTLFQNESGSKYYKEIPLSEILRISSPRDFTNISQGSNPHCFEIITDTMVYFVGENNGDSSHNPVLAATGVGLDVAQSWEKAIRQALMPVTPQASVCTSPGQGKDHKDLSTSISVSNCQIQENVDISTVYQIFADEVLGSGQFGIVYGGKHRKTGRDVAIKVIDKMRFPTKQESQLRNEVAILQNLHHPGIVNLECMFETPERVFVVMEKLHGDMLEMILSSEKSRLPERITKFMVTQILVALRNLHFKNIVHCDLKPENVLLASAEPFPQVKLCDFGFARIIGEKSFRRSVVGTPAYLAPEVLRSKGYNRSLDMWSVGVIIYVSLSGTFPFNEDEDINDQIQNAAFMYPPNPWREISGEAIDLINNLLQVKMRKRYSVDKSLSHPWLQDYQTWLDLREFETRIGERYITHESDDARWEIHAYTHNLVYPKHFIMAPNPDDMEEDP
As to conditions: at 0.1 µM.

In assay [3] the target is T2, Serine/threonine-protein kinase D3 (Homo sapiens). As to conditions: at 1 µM.
Assay [4] concerns the target T3, cGMP-dependent protein kinase 1 (Homo sapiens) (UniProt Q13976).
T3 sequence (whole entry): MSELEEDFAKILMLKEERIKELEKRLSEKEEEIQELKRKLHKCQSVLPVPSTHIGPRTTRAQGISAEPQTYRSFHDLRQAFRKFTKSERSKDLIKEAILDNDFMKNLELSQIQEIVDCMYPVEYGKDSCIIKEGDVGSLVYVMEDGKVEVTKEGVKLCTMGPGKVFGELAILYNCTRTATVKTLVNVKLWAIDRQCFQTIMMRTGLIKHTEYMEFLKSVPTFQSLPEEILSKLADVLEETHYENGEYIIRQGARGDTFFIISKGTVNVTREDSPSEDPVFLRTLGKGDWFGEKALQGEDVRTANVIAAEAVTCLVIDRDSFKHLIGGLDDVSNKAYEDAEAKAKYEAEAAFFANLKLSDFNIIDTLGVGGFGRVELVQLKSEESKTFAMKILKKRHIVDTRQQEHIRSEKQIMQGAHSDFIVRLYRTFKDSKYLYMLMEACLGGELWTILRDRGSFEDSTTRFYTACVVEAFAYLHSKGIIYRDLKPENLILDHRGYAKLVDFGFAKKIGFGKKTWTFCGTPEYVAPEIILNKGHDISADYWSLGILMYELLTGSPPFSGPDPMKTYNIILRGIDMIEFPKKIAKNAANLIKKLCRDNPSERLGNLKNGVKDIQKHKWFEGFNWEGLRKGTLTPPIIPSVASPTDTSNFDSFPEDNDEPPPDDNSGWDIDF
To be noted: at 0.1 µM.

Assay [5] has as its target T3, cGMP-dependent protein kinase 1 (Homo sapiens). As to conditions: at 1 µM.
For assay [6], the target named is T4, cGMP-dependent protein kinase 2 (Homo sapiens) (UniProt Q13237).
T4 sequence (whole entry): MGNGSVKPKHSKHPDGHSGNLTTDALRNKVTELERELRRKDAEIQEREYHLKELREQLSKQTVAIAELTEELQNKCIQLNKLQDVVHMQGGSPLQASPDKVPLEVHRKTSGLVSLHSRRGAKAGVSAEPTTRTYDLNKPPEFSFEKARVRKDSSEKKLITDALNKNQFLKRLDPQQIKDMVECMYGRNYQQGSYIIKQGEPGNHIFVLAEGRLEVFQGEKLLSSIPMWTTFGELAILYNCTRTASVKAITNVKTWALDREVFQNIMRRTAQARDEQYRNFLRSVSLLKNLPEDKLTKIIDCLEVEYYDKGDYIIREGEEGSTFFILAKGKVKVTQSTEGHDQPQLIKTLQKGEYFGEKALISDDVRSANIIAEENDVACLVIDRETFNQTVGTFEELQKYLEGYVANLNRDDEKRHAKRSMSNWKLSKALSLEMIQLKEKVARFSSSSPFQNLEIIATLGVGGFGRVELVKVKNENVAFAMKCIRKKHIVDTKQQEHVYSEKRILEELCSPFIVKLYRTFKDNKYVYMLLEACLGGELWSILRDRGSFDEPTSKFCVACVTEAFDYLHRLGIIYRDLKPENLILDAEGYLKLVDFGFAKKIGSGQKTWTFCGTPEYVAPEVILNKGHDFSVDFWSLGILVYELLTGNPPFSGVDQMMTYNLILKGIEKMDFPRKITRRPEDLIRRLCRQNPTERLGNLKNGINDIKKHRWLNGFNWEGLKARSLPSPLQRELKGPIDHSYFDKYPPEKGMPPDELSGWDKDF
To be noted: at 0.1 µM.

Assay [7] deals with T4, cGMP-dependent protein kinase 2 (Homo sapiens). As to conditions: at 1 µM.
Assay [8] addresses T5, cAMP-dependent protein kinase catalytic subunit PRKX (Homo sapiens) (UniProt P51817).
T5 sequence (whole entry): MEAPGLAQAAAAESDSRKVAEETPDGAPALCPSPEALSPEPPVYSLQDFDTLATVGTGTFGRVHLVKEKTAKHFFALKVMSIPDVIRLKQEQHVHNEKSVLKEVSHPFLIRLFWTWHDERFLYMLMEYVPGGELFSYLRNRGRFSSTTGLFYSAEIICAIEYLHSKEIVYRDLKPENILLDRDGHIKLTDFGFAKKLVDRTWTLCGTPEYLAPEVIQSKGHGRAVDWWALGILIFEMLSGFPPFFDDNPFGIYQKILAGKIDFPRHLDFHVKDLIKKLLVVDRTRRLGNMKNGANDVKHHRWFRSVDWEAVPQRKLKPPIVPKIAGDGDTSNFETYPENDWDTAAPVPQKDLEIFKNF
As to conditions: at 0.1 µM.

Assay [9] concerns the target T5, cAMP-dependent protein kinase catalytic subunit PRKX (Homo sapiens). To be noted: at 1 µM.
In assay [10] the target is Rho-associated protein kinase 1 (Homo sapiens) (UniProt Q13464). To be noted: at 0.1 µM.
Assay [11] shares this target. To be noted: at 1 µM.
Assay [12] addresses Rho-associated protein kinase 2 (Homo sapiens) (UniProt O75116). As to conditions: at 0.1 µM.
The target is the same in assay [13]. As to conditions: at 1 µM.
In assay [14] the target is Ribosomal protein S6 kinase alpha-1 (Homo sapiens) (UniProt Q15418). As to conditions: at 0.1 µM.
For assay [15] the target is unchanged. To be noted: at 1 µM.
Assay [16] concerns the target Ribosomal protein S6 kinase alpha-3 (Homo sapiens) (UniProt P51812). As to conditions: at 0.1 µM.
For assay [17] the target is unchanged. To be noted: at 1 µM.
The target of assay [18] is Ribosomal protein S6 kinase alpha-2 (Homo sapiens) (UniProt Q15349). To be noted: at 0.1 µM.
For assay [19] the target is unchanged. As to conditions: at 1 µM.
The target in assay [20] is Ribosomal protein S6 kinase alpha-6 (Homo sapiens) (UniProt Q9UK32). To be noted: at 0.1 µM.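 Further: reported value is the mean inhibition of RSK4, from the GSK PKIS kinase inhibitor screen.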
Sequence of Ribosomal protein S6 kinase alpha-6 (Homo sapiens) (Q9UK32 whole entry): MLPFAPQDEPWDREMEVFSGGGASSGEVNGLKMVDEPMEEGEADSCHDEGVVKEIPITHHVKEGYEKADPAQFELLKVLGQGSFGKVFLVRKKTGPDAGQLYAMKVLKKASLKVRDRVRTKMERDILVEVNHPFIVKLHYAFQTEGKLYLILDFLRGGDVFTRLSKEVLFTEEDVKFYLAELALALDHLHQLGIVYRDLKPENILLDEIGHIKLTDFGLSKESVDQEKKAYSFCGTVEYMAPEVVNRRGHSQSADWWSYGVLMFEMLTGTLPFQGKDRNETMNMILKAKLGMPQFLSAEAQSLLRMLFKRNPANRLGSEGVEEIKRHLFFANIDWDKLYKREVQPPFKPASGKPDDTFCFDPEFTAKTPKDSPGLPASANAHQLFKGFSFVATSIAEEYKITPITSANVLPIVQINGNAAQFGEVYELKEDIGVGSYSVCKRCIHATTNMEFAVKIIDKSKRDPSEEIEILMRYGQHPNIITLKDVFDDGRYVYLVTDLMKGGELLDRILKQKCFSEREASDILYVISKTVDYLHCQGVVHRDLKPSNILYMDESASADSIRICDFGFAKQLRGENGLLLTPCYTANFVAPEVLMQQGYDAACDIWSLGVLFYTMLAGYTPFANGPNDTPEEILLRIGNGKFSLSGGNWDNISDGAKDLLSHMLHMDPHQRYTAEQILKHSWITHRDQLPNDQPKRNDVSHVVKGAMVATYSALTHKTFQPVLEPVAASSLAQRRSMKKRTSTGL

Sequence of Ribosomal protein S6 kinase alpha-2 (Homo sapiens) (Q15349 whole entry): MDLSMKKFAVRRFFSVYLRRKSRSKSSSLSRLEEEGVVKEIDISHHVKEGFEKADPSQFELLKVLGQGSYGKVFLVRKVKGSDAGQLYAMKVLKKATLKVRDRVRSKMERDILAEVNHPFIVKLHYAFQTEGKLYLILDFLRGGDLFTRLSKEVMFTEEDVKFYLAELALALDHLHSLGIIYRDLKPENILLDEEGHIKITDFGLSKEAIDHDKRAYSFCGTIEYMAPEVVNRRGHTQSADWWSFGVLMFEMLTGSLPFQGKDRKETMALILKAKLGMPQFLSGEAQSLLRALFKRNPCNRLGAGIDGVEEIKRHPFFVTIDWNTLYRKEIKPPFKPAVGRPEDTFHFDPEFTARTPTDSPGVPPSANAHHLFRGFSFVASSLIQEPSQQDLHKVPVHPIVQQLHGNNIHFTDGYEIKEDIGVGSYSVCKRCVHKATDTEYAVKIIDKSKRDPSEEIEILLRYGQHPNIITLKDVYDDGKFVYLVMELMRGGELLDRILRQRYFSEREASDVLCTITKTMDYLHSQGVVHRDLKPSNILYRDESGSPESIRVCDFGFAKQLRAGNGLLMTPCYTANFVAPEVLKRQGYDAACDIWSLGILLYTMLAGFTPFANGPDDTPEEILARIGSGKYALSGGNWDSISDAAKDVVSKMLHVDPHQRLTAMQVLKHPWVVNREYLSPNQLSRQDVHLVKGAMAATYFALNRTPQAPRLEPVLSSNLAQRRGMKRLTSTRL
Sequence of Rho-associated protein kinase 2 (Homo sapiens) (O75116 whole entry, looked up): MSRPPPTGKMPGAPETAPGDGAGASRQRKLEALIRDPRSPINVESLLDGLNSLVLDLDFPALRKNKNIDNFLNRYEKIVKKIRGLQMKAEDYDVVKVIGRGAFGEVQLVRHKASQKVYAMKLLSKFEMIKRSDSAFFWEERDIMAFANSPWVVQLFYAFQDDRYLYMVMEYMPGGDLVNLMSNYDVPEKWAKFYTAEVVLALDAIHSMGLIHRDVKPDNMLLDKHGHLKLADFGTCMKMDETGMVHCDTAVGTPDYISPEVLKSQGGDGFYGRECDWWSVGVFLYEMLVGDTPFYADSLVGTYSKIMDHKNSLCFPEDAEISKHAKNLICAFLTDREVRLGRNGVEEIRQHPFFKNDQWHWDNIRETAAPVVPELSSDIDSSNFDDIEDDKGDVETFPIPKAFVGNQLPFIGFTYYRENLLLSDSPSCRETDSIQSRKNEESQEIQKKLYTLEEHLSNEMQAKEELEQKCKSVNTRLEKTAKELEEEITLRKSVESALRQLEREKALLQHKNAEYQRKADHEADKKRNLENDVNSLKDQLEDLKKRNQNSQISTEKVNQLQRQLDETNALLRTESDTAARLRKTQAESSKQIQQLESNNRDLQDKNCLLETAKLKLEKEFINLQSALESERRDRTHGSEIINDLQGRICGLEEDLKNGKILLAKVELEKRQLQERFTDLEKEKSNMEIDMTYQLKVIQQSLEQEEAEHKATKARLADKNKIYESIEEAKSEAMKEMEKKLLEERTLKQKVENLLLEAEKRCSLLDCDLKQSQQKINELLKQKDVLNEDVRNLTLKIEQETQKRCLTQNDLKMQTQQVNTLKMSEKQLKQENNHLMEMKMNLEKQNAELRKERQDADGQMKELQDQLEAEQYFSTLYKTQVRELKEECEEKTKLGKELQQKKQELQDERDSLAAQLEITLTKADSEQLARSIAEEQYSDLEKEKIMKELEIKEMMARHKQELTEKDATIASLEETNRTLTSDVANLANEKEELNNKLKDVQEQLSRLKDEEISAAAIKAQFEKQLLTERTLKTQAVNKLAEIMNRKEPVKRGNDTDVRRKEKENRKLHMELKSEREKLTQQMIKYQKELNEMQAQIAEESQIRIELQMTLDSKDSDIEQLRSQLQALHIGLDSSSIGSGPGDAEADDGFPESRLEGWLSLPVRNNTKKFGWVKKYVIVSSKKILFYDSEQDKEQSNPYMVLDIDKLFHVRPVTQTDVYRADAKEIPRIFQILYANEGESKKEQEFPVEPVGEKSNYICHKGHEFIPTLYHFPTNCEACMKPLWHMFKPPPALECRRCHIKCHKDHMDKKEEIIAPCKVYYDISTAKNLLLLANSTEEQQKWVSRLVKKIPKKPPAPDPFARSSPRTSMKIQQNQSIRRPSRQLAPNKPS
Sequence of Ribosomal protein S6 kinase alpha-3 (Homo sapiens) (P51812 whole entry): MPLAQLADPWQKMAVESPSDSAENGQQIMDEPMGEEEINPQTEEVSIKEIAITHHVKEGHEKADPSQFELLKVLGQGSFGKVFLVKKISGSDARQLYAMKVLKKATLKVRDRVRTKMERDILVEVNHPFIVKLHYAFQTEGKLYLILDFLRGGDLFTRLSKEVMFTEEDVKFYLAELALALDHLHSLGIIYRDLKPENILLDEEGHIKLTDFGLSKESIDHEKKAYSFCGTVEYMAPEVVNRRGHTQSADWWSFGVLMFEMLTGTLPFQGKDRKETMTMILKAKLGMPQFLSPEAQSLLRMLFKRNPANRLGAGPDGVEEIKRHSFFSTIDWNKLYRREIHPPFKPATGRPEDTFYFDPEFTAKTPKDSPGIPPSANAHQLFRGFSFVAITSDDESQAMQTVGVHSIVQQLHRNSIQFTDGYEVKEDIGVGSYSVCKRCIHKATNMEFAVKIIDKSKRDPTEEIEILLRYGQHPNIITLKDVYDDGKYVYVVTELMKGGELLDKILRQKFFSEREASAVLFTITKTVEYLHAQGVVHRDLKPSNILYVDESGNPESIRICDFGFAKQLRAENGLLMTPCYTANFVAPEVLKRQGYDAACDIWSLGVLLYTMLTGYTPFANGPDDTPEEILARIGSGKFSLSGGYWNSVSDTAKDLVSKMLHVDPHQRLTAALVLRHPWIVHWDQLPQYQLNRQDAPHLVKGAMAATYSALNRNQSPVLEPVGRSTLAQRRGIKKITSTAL
Sequence of Ribosomal protein S6 kinase alpha-1 (Homo sapiens) (Q15418 whole entry): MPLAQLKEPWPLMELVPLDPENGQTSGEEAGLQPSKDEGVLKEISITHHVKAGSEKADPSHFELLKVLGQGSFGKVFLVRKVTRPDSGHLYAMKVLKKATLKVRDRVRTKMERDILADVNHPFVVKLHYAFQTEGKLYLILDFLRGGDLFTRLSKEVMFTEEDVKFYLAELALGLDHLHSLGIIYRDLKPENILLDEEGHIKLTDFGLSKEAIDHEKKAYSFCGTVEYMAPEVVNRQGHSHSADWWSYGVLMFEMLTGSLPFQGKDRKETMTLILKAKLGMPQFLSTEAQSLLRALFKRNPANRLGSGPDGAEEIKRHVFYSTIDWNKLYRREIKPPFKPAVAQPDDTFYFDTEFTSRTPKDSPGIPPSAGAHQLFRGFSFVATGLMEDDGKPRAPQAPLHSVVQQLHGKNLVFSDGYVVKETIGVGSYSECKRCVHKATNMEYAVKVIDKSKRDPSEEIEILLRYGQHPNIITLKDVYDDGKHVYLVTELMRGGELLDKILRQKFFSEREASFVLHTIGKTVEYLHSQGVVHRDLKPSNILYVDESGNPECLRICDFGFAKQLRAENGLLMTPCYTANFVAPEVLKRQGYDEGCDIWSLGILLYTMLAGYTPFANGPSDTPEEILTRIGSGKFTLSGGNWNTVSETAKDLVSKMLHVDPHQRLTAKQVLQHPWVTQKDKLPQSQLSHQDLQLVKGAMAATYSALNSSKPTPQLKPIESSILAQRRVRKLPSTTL

Consider `c1ccc(Cc2nc3ccc(Nc4ncnc5ccccc45)cc3[nH]2)cc1`, for which the inhibition in assay [1] was found to be 4.57%; in assay [2] it was 3.17%; in [3], 5.52%; in assay [4] it was 1.14%; in assay [5], 4.46%; in assay [6] it was 1.61%. For the same molecule, the inhibition in [7] was found to be 6.41%; in [8], 0.98%; in assay [9], 1.89%; in [10], 0.25%; in [11], 1.95%; in assay [12], 2.34%. Besides, the inhibition in assay [13] was found to be 4.82%; in [14], 2.52%; in assay [15], 4.1%; in assay [16], 0.88%; in [17], 2.69%; in assay [18], 1.07%. For the same molecule, the inhibition turned out to be 3.24% in assay [19] and 0.96% in assay [20].

In the case of `O=S(=O)(CCOCc1ccc(-c2ccc3ncnc(Nc4ccc(OCc5cccc(F)c5)c(Cl)c4)c3c2)o1)c1ccccc1`, the inhibition in [1] was 2.14%; in assay [2], 1.07%; in assay [3], 1.96%; in assay [4] it was 1.36%; in assay [5], 2.37%; in assay [6], 1.18%. Besides, the inhibition was 2.63% in assay [7]; 1.21% in assay [8]; 1.09% in [9]; 1.34% in [10]; 3.68% in assay [11]; 1.09% in assay [12]. The inhibition was 6.38% in [13]; -1.65% in assay [14]; 1.43% in assay [15]; -0.82% in [16]; 1.23% in assay [17]; -0.87% in assay [18]. Moreover, the figures for the inhibition in assay [19] and in assay [20] were 1.09% and -1.59%, respectively.

`CCS(=O)(=O)c1ccc(OC)c(Nc2ncc(-c3cccc(OC)c3)o2)c1`: the inhibition in assay [1] amounted to 3.71%; in assay [2], 3.28%; in assay [3], 3.64%; in assay [4], 1.45%; in [5], 2.34%; in assay [6] it was 0.25%. Besides, the inhibition in assay [7] is 2.95%; in assay [8], 0.28%; in assay [9], -2.35%; in assay [10] it was 0.26%; in assay [11] it was 2.35%; in [12], 0.89%. In addition, the inhibition in [13] is 1.18%; in [14], 0.6%; in [15] it was 4.04%; in assay [16] it was -0.45%; in assay [17], 0.81%; in assay [18], 1.33%. Besides, the inhibition in [19] was 4.86%; in assay [20] it was -0.11%.

Consider `CN(C)CCCn1c(-c2nonc2N)nc2cnccc21`, for which the inhibition in assay [1] amounted to 5.95%; in assay [2], 4.93%; in assay [3], 7.35%; in [4] it was 3.68%; in assay [5], 4.99%; in assay [6], 2.51%. For the same molecule, the inhibition in assay [7] is 5.66%; in assay [8] it was 1.48%; in assay [9], 3.97%; in assay [10], 5.96%; in assay [11], 32.8%; in [12] it was 11.6%. Besides, the inhibition stood at 45.3% in [13]; 2.28% in assay [14]; 11.8% in assay [15]; 1.45% in [16]; 6.61% in assay [17]; 4.55% in assay [18]. The inhibition in [19] is 16.4%; in assay [20] it was 1.79%.
